From PubChem BioAssay
UDG counterscr: counter-screen for AID inhibitors: uracil-DNA glycosylase inhibition; FRET deamination/UDG coupled assay, UDG read, 4 h; Potency, µM (doses to about 115 µM), for the others: at the highest dose activity change, negative = inhibition, actives largely listed as inhibitors; 0.14% of 91,000 active; AID 1347430; note: nearly all actives have a fitted effect of over 65% in size
AID inh: blocks human AID cytidine deaminase activity; Q9GZX7; AID deamination FRET fluorescence, UDG-coupled, 4 h; Potency, µM (doses to about 115 µM), most hits filed as inhibitors; 0.32% of 91,000 active; AID 1347428; note: nearly all actives have a fitted effect of over 25% in size
Target sequence (Q9GZX7 whole entry, looked up): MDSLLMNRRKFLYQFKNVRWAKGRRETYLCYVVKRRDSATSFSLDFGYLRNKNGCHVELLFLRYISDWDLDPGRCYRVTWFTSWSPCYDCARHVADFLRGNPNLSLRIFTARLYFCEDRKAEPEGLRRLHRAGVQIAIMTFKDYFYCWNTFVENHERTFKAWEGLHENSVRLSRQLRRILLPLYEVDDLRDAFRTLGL
* = called active by the depositor; i = inactive; ? = inconclusive; [ ] = dose if it differs, or a comment. Hits are enriched below; roughly 0.47% of the tested compounds scored in any of these assays. Calls come from the whole dose curve; as a rule, active = well fitted curve in the direction sought with a large enough effect; inconclusive = small, poorly fitted or top-dose-only effect, or another doubt; inactive = no such curve, though single readings can be large; an effect the other way counts as inactive or inconclusive. % is set by controls: 0 for no effect and ±100 for the full control effect; potency is the fitted concentration of half-maximal effect.

SMILES	UDG counterscr	AID inh
COc1ccc(-c2nn3c(-c4ccc(C(C)(C)C)cc4)nnc3s2)cc1OC	-2%	?
COc1cccc(-c2cc(=O)[nH]c(Nc3nc(C)c4ccccc4n3)n2)c1	-9%	22µM*
O=C(c1cc(-c2ccccc2)c(-c2ccccc2)s1)C(c1ccccc1)c1ccccc1	-11%	i
CCOc1ccc(Nc2cc(C)nc3ccc(Cl)cc23)cc1	-2%	i
Clc1ccccc1-c1nnc(SCc2nc(-c3ccccc3)no2)n1-c1ccccc1	79µM*	?
COc1ccc(OC)c(/C=C(\C#N)c2nc3ccccc3c(=O)[nH]2)c1	48%	79µM*
O=C(O)c1cccc(NC(=O)c2cccc(S(=O)(=O)Nc3cccc(C(=O)O)c3)c2)c1	-7%	i
COc1ccc(Nc2nc(NCCO)c3nccnc3n2)cc1	1%	i
Cc1cc(OC(C)C(=O)Nc2ccc3nsnc3c2)ccc1Cl (centres undefined)	-13%	i
CN(C)CCCN(Cc1ccc(Cl)c(Cl)c1)C(=O)/C=C/c1ccncc1	-14%	i
Cc1ccc(N2CCN(C(=O)c3c4c(nc5ccccc35)C(=O)N(C3CCCCC3)C4)CC2)c(C)c1	2%	?
Cc1cc(C)c(S(=O)(=O)N2CCN(Cc3nc4ccc(C)cc4o3)CC2)c(C)c1	89µM*	?
Cc1cc(-c2cc(C(=O)O)c3ccccc3n2)cc(C)c1C	0%	i
Cc1c(C(=O)N(C)C)sc2c1c(=O)n(-c1ccc(F)cc1)c(=O)n2Cc1ccccc1C#N	89µM*	i
COC(=O)c1ccoc1COC(=O)CCc1ccc(-c2ccccc2)o1	-17%	i
Cc1ccc(C(C)NC(=O)Nc2ccc(Cl)cc2F)c(C)c1 (centres undefined)	1%	14µM*
COc1ccc(CCNC(=O)Cn2c(=O)c3cccn3c3ccccc32)cc1OC	0%[57.5 µM]	i
CCOc1ccccc1NC(=O)C(CC)Sc1nc2ncccc2[nH]1 (centres undefined)	-2%[57.5 µM]	i
Cc1ccc(CN(C)C(=O)COc2ccc3ccc(=O)oc3c2)cc1	8%	i
Cc1c(CC(=O)Nc2ccc(C(C)C)cc2)c(=O)oc2cc(O)ccc12	-2%	i
COc1ccc(CC(=O)Nc2ccc3nc(Nc4cccc(Cl)c4)cc(C)c3c2)cc1	-10%	i
Cc1cccc(NC(=O)c2c(NC(=O)C(F)(F)F)sc3c2CCCCC3)c1	-9%	79µM*
O=C(O)c1ccccc1OCc1cn2ccccc2n1	-1%	i
CC(C)c1ccc(CNC(C)(C)CO)cc1	1%	i
Cc1ccccc1/C=C(/C#N)c1nc2ccccc2s1	-19%	i
SMILES	UDG counterscr	AID inh
CC(=O)c1ccc(N2CCN(C(=O)C3CCN(S(=O)(=O)c4c(C)noc4/C=C/c4ccc(C)cc4)CC3)CC2)cc1	1%	i
CCOc1ccc(-c2noc(CSc3nnc(Cc4ccccc4)n3-c3ccc(F)cc3)n2)cc1	-23%	?
Cc1cc(C)c2[nH]c(C)c(CN3CCC(C)CC3)c(=O)c2c1	20%	i
Cc1cccc(-c2nc(C#N)c(NCc3ccc4c(c3)OCO4)o2)c1	-6%	i
Cc1cc2c(C(C)C)c(O)c(O)c(C=O)c2c(O)c1-c1c(C)cc2c(C(C)C)c(O)c(O)c(C=O)c2c1O	-4%	79µM*
CC(C)N(CCNC(=O)C(c1ccccc1)c1ccccc1)C(C)C	-1%	i
N#Cc1c(SCCN2CCOCC2)nc(N2CCCCC2)c2c1CCCC2	-4%	i
CCc1ccc(-c2cc(C(=O)O)c3ccc(C)c(C)c3n2)cc1	7%	i
Cc1[nH]n(-c2ccc(F)cc2)c(=O)c1CCC(=O)Nc1ccc(C#N)cc1	-1%	i
CCN(CC)C(=O)CSc1nc(-c2ccccc2F)nc2c1Cc1c(CO)cnc(C)c1O2	5%	28µM*
Cc1ccc(NC(=O)c2c(C)nc3sc(C(=O)Nc4ccc(F)cc4)c(N)c3c2-c2ccc(Cl)cc2)c(C)c1	89µM*	32µM*
CCOC(=O)c1sc(N)c(SC#N)c1C	-13%	i
Cc1ccc(CSc2nnnn2-c2c(C)n(C)n(-c3ccccc3)c2=O)cc1	0%	i
COc1ccc(S(=O)(=O)N(CC(=O)Nc2cc(C)cc(C)c2)c2ccc(Cl)cc2)cc1	-1%	i
O=C(CC1N=C2c3ccccc3N=C(SCc3ccc(Cl)cc3)N2C1=O)NC1CCCCC1 (centres undefined)	26%	i
O=C(Nc1ccccc1NS(=O)(=O)c1cccs1)c1ccc(Cl)cc1[N+](=O)[O-]	-10%	i
Cc1ccc(C(=O)c2cn(Cc3ccccc3F)c3cc4c(cc3c2=O)OCCO4)cc1	-12%	?
Cc1ccc(-n2c(SCc3nc(-c4ccc(Cl)cc4)no3)nnc2-c2ccncc2)cc1	?	35µM*
COc1ccc2c(c1)Cc1sc(NC(=O)c3cccc(Br)c3)nc1-2	-19%	50µM*
